# Source: PubChem BioAssay (Tox21)
# Inconclusive results are not listed. A number with no mark means an inactive call. Activity calls are given as the source filed them. The call rests on the fitted dose curve.
# Experiment: Nuclear factor erythroid 2-related factor 2/antioxidant responsive element (Nrf2/ARE) small molecule agonists: luciferase reporter gene qHTS assay in human keratinocytes (AID 1919969); further: nearly all actives have a fitted effect of over 35% in size
# Settings: KeratinoSens HaCaT ARE-luciferase, luminescence, 24 h; series mostly up to 92.4 µM; activity, positive = activation: at the top concentration
# On the % scale 0 is the no-effect control and ±100 the full control effect; potency means the concentration at half of the fitted maximal effect.
SMILES,"activity, positive = activation",Potency
CCCC1CCC(=O)O1 (stereo not given),-14.4%,
CCN(CC)c1ccc2c(-c3ccc(S(=O)(=O)O)cc3S(=O)(=O)[O-])c3ccc(=[N+](CC)CC)cc-3oc2c1,-1.33%,
COc1ccc(/C=C/S(=O)(=O)NC(=O)c2ccc(C)cc2Cl)cc1,-5.8%,
N[C@@H](Cc1cc(I)c(O)c(I)c1)C(=O)O,3.18% [at 42.5 µM],
C=CC(=O)OCC(Br)CBr (stereo not given),,68.6 µM (active)
O=C1CCC(C2CCCCC2)CC1,0.193%,
COc1ccc(C(=O)N2CCN(CC(=O)N3CCOCC3)CC2)cc1,-1.53% [at 42.5 µM],
COCCC(=O)OC,,68.6 µM (active)
Cc1nc2ccc(Cl)cc2[nH]1,8.16%,
CC(C)(C)C(=O)C(=O)O,-6.2%,
COc1cccc(O)c1O,,28.4 µM (active)
N=C1C=CC(=C(c2ccc(N)cc2)c2ccc(N)cc2)C=C1,,61.1 µM (active)
O=C1c2ccccc2C(=O)C1c1ccc2ccccc2n1,,1.21 µM (active)
CN1CCN(C2=Nc3cc(F)ccc3Cc3ccccc32)CC1,-1.37% [at 42.5 µM],
CC1=NN(c2ccc(C(=O)O)cc2)C(=O)C1,4.46%,
Oc1ccc(Oc2ccccc2)cc1,9.19%,
CC(C)(O)CCCC1=CCC(C=O)CC1 (stereo not given),2.87%,
NS(=O)(=O)Cc1noc2ccccc12,-3.24% [at 42.5 µM],
COc1ccc(C(=O)c2ccc(OC)cc2O)c(O)c1,,69.1 µM (active)
Fc1ccc([C@@H]2CCNC[C@H]2COc2ccc3c(c2)OCO3)cc1,-11.1% [at 42.5 µM],

SMILES,"activity, positive = activation",Potency
CCOC(=O)O[C@H](C)OC(=O)c1ccc2c(c1)cc(C(=O)NC1CCN(C(C)C)CC1)n2Cc1cc(-c2ccc(Cl)s2)on1,-48.5%,
CC1=C(/C=C/C(C)=C\C=C\C(C)=C\C(=O)O)C(C)(C)CCC1,,54.5 µM (active)
Cc1cccc(N(C)C(=S)Oc2ccc3c(c2)CCC3)c1,12.6% [at 42.5 µM],
CCCC(=O)OCCC(C)C,1.07%,
COc1ccccc1NC(=O)c1cc2ccccc2cc1O,,61.1 µM (active)
O=C(CCBr)N1CCN(C(=O)CCBr)CC1,0.655% [at 42.5 µM],
CN(C)CCC=C1c2ccccc2C=Cc2ccccc21,-1.31% [at 42.5 µM],
O=C(O)c1cccc(Oc2ccccc2)c1,-11.1%,
COc1ccc([C@@H]2Sc3ccccc3NC(=O)[C@@H]2O)cc1,-3.22% [at 42.5 µM],
Oc1ccc(C2CNCCc3c2cc(O)c(O)c3Cl)cc1 (stereo not given),5.36% [at 42.5 µM],
CC(c1cc(C(C)(C)C)cc(C(C)(C)C)c1O)c1cc(C(C)(C)C)cc(C(C)(C)C)c1O,4.81%,
Nc1ccc(S(=O)(=O)NCc2ccccc2)cc1,5.09% [at 42.5 µM],
Nc1[nH]c(=O)ncc1F,0.24% [at 42.5 µM],
O=Cc1ccccc1[N+](=O)[O-],14%,
CCC1CCC(CCC(=O)O)C1 (stereo not given),5%,
CCCCCCCCCCCCCCCCCC(=O)OCCCCCCCCCCCCCC(C)C,3.27%,
CCCCCCCCCCCCCCCCCl,-7.33% [at 19 µM],
CCCOC(=O)c1ccc(O)cc1,,27.3 µM (active)
CC1COc2c(N3CCN(C)CC3)c(F)cc3c(=O)c(C(=O)O)cn1c23 (stereo not given),-5.22% [at 42.5 µM],
CCCCS,-4.11%,
